Laboratory results: PubChem BioAssay (NCI)
About 83,000 compounds went through this panel and 20% of them were active in at least one assay; those are over-represented in the sample as a whole.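 The endpoint reported here, percent growth, reads 100 for growth as untreated, 0 for no net growth and -100 for all cells dead.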 Activity calls are given as the source filed them. How the source made its calls: active means growth percent below 10; inactive means the rest.

How the values were obtained:
Experiment in all cases: NCI-60 one-dose screen, 48 h (100 = growth as untreated, 0 = no growth, -100 = all killed)
Settings in all cases: 10 µM unless noted
[1] = system: T-47D breast
[2] = system: BT-549 breast
[3] = system: MDA-MB-435 melanoma
[4] = system: SW-620 colon
[5] = system: MCF7 breast
[6] = system: HCT-116 colon
[7] = system: HCC-2998 colon
[8] = system: KM12 colon

Measured: growth

CCN(CC)CCOc1ccc2c(-c3ccccc3)c(-c3ccc(OC)cc3)c(=O)oc2c1
inactive: [1] 51.4% | [2] 90.6% | [3] 41.3% | [4] 39.4% | [5] 61.3% | [6] 30% | [7] 90.9% | [8] 60.4%

O=C(NC1CCC(Br)CC1)C1CCCC(S(=O)(=O)NC2CCCCC2)C1 (configuration not stated)
active: [1] -9.71% [25 µM] | [5] 6.38% [25 µM]
inactive: [2] 21.6% [25 µM] | [3] 14.4% [25 µM] | [4] 31.2% [25 µM] | [6] 17% [25 µM] | [7] 24.6% [25 µM] | [8] 16.9% [25 µM]

Nc1c(Cl)cc(/C=C2\C=Cc3ccccc32)cc1Cl
inactive: [1] 95.6% | [2] 101% | [3] 107% | [4] 111% | [5] 123% | [6] 103% | [7] 98% | [8] 106%

c1ccc(Cn2cc3c(c2-c2ccccc2)CCc2cnoc2-3)cc1
inactive: [1] 67% | [2] 64.1% | [3] 13.5% | [4] 24.1% | [5] 51.3% | [6] 44.5% | [7] 58.5% | [8] 27.7%

COc1ccc(OC)c(Nc2nnc(-c3cc(OC)c(OC)c(OC)c3)o2)c1
inactive: [1] 82.2% | [2] 88.8% | [3] 102% | [4] 108% | [5] 105% | [6] 103% | [7] 103% | [8] 94.6%

O=C(O)CCCCCCCCCCN1C(=O)/C(=C2/C(=O)N(CC(=O)O)c3ccc(Br)cc32)SC1=S
inactive: [1] 77.9% | [2] 105% | [3] 102% | [4] 106% | [5] 82.9% | [6] 87.2% | [7] 115% | [8] 40.2%

C=C1C(=O)O[C@@H]2C3C(=C(C)CC[C@@H]12)CC1O[C@]13C (some centres not stated)
inactive: [1] 56.8% [6.75 µM] | [2] 76.3% [6.75 µM] | [3] 75.5% [6.75 µM] | [4] 71.8% [6.75 µM] | [5] 44.2% [6.75 µM] | [6] 46.1% [6.75 µM] | [7] 108% [6.75 µM] | [8] 102% [6.75 µM]

Cc1cccc(N2C(=O)/C(=C/C(Cl)=C/c3ccc([N+](=O)[O-])cc3)SC2=S)c1C
active: [1] 5.42% | [2] 3.15% | [4] 0.401% | [6] -38.8%
inactive: [3] 10.4% | [5] 15.2% | [7] 42% | [8] 19.3%

O=C(Nc1cc(Cl)cc(Cl)c1)Oc1c(Cl)c(Cl)c(Cl)c(Cl)c1Cl
inactive: [1] 77.5% | [2] 74.9% | [3] 75.9% | [4] 88.3% | [5] 83% | [6] 62.1% | [7] 93.4% | [8] 83.3%

N[C@@H]1CCC[C@H]1NCCCCN1C(=O)c2cccc3cc([N+](=O)[O-])cc(c23)C1=O
inactive: [1] 38.1% | [2] 69.7% | [3] 43.4% | [4] 23.8% | [5] 17.2% | [6] 11.3% | [7] 48% | [8] 33.1%

CCOC(=O)CC1CSC(N/N=C/c2ccc(F)c(Br)c2)=N1 (configuration not stated)
inactive: [1] 93.7% | [2] 110% | [3] 108% | [4] 102% | [5] 96.1% | [6] 88.5% | [7] 105% | [8] 93.2%

COc1cc2c(cc1OCCCN1CCN(C(=S)SCCC(C#N)(c3ccccc3)c3ccccc3)CC1)N=C[C@@H]1CCCN1C2=O
active: [1] -50.5% | [2] -89.7% | [3] -15.2% | [4] -100% | [5] -86.1% | [6] -93.5% | [7] -86.8% | [8] -75.1%

CCOC(=O)c1nnn(Cc2cc(=O)oc3ccc(O)cc23)c1C
inactive: [1] 98% | [2] 110% | [3] 104% | [4] 98.2% | [5] 92.4% | [6] 96% | [7] 97.3% | [8] 102%

Nc1[nH]nc2nc(-c3ccccc3)n3c4ccccc4nc3c12
inactive: [1] 90.1% | [2] 105% | [3] 98.7% | [4] 95.8% | [5] 92.7% | [6] 99.4% | [7] 110% | [8] 104%

Cc1ccc(Cc2cnc(NC(=O)/C=C/c3ccc(C)o3)s2)cc1
active: [3] -52.5%
inactive: [1] 35.5% | [2] 72.3% | [4] 22.7% | [5] 12.3% | [6] 27.7% | [7] 65.2% | [8] 16.5%

O=C1c2cccnc2C(=O)c2c1c(C(=O)OCCc1ccccn1)c1ccccn21
active: [1] -6.8% | [2] -35.2% | [3] -10.7% | [4] 2.3% | [5] -56.8% | [6] -48.3% | [7] -70.3% | [8] 4.35%

COc1ccc2c(c1)CC[C@@H]1[C@@H]2CC[C@]2(C)C3C(=CC(COC(C)=O)C4C(=O)N(c5ccc(Cl)cc5)C(=O)C43)C[C@@H]12 (some centres not stated)
inactive: [1] 105% | [2] 116% | [3] 111% | [4] 104% | [5] 108% | [6] 85.2% | [7] 92.9% | [8] 102%

O=C(Nc1cc(Cl)ccc1O)c1ccccc1Nc1ccnc(C(F)(F)F)c1
inactive: [2] 33.2% | [3] 29.1% | [4] 15%
active: [1] 0.662% | [5] 8.95% | [6] 2.14% | [7] 3.95% | [8] 7.26%

Nc1ncccc1O
inactive: [1] 96.2% | [2] 93.7% | [3] 109% | [4] 51% | [5] 68.6% | [6] 37.9% | [7] 97.4% | [8] 100%

Cc1c2cnccc2c(C)c2c1c1cc(CO)ccc1n2C
active: [1] -21.2% | [2] -61.6% | [3] -81.2% | [4] 2.39% | [5] -13.9% | [6] -7.64% | [7] -65.4% | [8] 1.94%

CCN(CC)CCn1c2ccc(OC)cc2c2sc3cc(O)ccc3c(=O)c21
active: [5] 9.43%
inactive: [1] 62.5% | [2] 62.7% | [3] 48.8% | [4] 13.3% | [6] 14.2% | [7] 28.2% | [8] 24.6%

CC1(C)CC[C@]2(CO)CC[C@]3(C)[C@](O)([C@H](O)C[C@@H]4[C@@]5(C)CCCNC(C)(C)[C@@H]5CC[C@]43C)[C@@H]2C1
inactive: [1] 84.3% | [2] 98.8% | [3] 93.2% | [4] 99.6% | [5] 91.7% | [6] 71.3% | [7] 58.4% | [8] 95%

Nc1nc(N(Cc2ccccc2)c2ccccc2)c2cn[nH]c2n1
active: [3] 9.3%
inactive: [1] 44.4% | [2] 68.2% | [4] 25% | [5] 43.8% | [6] 40.9% | [7] 71.2% | [8] 35.1%

O=C(OCc1ccc2c(Cl)cc(Cl)c(O)c2n1)N1CCN(C(=O)c2cc3ccccc3[nH]2)CC1
inactive: [1] 23.5% | [2] 50.6% | [3] 39.1% | [4] 25.8% | [5] 25.3% | [6] 20.3% | [7] 55% | [8] 20.7%

COc1cc(O)c2c(=O)c3c(CC=C(C)C)cc(OC)c(O)c3oc2c1
active: [3] -3.84%
inactive: [1] 45.9% | [2] 33.2% | [4] 26.3% | [5] 23% | [6] 11.8% | [7] 53.4% | [8] 23.2%

O=c1cc(CP(=O)(O)O)c2cc(O)c(-c3ccccc3)cc2o1
inactive: [1] 101% | [2] 108% | [3] 99.2% | [4] 98.3% | [5] 96.9% | [6] 108% | [7] 102% | [8] 105%

CN1C(=O)/C(=C/c2ccc(C(=O)Nc3ncc(Cc4cc(Cl)ccc4Cl)s3)cc2)SC1=S
active: [3] 5.7%
inactive: [1] 59.8% | [2] 85.2% | [4] 62.8% | [5] 67.4% | [6] 60.9% | [7] 83.1% | [8] 49.8%

ClCCn1cnc2c(SCc3ccccc3)ncnc21
inactive: [1] 73.8% | [2] 70.4% | [3] 51.8% | [4] 39.4% | [5] 42.5% | [6] 31.5% | [7] 57.4% | [8] 53.2%

N#Cc1c(-c2cccc(Cl)c2)cc(-c2cccnc2)[nH]c1=O
active: [3] 2.97%
inactive: [1] 87.3% | [2] 72.5% | [4] 71.1% | [5] 48.2% | [6] 72.4% | [7] 98.6% | [8] 65.6%
